# Assay results published in ChEMBL document CHEMBL1961873, “Compounds: GSK PKIS; Assays: Nanosyn kinase panel” (2012).
# Assays:
# [1] = target: Mitogen-activated protein kinase 3 (Homo sapiens) (UniProt P27361); settings: at 1 µM;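 also: values are mean percent inhibition of MAPK3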
# [2] = target: SRSF protein kinase 3 (Homo sapiens) (UniProt Q9UPE1); settings: at 0.1 µM
# [3] = target: SRSF protein kinase 3 (Homo sapiens) (UniProt Q9UPE1); settings: at 1 µM
# [4] = target: Mitogen-activated protein kinase 14 (Homo sapiens) (UniProt Q16539); settings: at 0.1 µM
# Chain of Mitogen-activated protein kinase 14 (Homo sapiens) (Q16539 whole entry): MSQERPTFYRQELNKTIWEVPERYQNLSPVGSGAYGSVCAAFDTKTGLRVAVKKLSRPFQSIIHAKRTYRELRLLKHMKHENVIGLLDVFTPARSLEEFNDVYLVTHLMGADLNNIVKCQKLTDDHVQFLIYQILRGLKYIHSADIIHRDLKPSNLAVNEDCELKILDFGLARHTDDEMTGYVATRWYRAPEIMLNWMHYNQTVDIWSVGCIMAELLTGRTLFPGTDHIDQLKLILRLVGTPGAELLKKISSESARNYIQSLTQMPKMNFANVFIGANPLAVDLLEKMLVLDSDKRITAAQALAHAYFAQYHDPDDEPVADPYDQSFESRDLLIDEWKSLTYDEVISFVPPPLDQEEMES
# [5] = target: Mitogen-activated protein kinase 14 (Homo sapiens) (UniProt Q16539); settings: at 1 µM
# [6] = target: Mitogen-activated protein kinase 11 (Homo sapiens) (UniProt Q15759); settings: at 0.1 µM
# Chain of Mitogen-activated protein kinase 11 (Homo sapiens) (Q15759 whole entry): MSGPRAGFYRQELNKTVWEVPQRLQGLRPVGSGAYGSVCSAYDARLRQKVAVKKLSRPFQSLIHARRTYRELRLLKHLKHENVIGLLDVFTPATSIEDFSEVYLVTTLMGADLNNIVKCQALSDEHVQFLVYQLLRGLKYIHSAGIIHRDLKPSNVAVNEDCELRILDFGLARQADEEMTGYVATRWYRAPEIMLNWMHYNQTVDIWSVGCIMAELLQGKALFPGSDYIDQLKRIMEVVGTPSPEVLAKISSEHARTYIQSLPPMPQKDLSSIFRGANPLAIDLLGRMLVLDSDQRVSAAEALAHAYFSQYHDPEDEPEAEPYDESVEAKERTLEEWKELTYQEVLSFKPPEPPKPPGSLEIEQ
# [7] = target: Mitogen-activated protein kinase 11 (Homo sapiens) (UniProt Q15759); settings: at 1 µM
# [8] = target: T1, Mitogen-activated protein kinase 13 (Homo sapiens) (UniProt O15264); settings: at 0.1 µM
# T1 sequence (whole entry): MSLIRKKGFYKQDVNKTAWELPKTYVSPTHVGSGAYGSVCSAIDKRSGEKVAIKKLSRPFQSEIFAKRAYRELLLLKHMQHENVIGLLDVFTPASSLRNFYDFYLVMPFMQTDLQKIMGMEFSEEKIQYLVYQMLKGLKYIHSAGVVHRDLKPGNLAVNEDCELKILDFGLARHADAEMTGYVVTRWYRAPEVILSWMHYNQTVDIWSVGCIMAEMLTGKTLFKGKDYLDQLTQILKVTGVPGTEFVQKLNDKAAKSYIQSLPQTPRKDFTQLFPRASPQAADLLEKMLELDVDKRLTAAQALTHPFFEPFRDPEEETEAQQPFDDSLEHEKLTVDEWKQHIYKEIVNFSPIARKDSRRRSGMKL
# [9] = target: T1, Mitogen-activated protein kinase 13 (Homo sapiens); settings: at 1 µM
# [10] = target: T2, Mitogen-activated protein kinase 12 (Homo sapiens) (UniProt P53778); settings: at 0.1 µM
# T2 sequence (whole entry): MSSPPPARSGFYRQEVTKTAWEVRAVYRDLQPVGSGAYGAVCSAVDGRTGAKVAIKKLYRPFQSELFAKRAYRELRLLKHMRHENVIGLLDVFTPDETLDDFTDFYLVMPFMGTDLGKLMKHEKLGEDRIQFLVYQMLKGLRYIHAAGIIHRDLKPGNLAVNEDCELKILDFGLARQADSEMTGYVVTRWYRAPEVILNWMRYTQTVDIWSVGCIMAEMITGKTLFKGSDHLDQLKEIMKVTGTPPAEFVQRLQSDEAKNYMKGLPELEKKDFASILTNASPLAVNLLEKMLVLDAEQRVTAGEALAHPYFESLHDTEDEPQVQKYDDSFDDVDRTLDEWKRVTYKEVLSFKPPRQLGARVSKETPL
# [11] = target: T2, Mitogen-activated protein kinase 12 (Homo sapiens); settings: at 1 µM
# [12] = target: SRSF protein kinase 1 (Homo sapiens) (UniProt Q96SB4); settings: at 0.1 µM
# Chain of SRSF protein kinase 1 (Homo sapiens) (Q96SB4 whole entry, canonical isoform): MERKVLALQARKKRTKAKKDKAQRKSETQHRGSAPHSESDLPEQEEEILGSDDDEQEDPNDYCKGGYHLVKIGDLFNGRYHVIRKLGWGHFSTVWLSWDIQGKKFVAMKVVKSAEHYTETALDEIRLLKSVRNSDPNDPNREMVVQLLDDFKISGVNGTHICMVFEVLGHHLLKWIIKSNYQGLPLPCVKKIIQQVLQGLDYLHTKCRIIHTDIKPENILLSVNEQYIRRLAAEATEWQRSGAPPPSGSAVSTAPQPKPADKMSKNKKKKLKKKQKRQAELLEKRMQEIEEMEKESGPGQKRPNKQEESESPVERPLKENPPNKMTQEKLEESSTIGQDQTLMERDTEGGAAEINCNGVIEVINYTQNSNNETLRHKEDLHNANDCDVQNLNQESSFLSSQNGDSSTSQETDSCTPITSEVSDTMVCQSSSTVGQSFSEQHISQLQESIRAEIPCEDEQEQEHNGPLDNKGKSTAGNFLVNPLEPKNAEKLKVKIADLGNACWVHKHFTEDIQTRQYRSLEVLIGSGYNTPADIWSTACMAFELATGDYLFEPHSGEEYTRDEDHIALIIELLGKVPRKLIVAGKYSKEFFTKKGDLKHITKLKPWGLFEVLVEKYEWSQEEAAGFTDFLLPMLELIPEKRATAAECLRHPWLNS
# [13] = target: SRSF protein kinase 1 (Homo sapiens) (UniProt Q96SB4); settings: at 1 µM
# [14] = target: Phosphatidylinositol 4,5-bisphosphate 3-kinase catalytic subunit alpha isoform (Homo sapiens) (UniProt P42336); settings: at 0.1 µM
# Chain of Phosphatidylinositol 4,5-bisphosphate 3-kinase catalytic subunit alpha isoform (Homo sapiens) (P42336 whole entry, canonical isoform): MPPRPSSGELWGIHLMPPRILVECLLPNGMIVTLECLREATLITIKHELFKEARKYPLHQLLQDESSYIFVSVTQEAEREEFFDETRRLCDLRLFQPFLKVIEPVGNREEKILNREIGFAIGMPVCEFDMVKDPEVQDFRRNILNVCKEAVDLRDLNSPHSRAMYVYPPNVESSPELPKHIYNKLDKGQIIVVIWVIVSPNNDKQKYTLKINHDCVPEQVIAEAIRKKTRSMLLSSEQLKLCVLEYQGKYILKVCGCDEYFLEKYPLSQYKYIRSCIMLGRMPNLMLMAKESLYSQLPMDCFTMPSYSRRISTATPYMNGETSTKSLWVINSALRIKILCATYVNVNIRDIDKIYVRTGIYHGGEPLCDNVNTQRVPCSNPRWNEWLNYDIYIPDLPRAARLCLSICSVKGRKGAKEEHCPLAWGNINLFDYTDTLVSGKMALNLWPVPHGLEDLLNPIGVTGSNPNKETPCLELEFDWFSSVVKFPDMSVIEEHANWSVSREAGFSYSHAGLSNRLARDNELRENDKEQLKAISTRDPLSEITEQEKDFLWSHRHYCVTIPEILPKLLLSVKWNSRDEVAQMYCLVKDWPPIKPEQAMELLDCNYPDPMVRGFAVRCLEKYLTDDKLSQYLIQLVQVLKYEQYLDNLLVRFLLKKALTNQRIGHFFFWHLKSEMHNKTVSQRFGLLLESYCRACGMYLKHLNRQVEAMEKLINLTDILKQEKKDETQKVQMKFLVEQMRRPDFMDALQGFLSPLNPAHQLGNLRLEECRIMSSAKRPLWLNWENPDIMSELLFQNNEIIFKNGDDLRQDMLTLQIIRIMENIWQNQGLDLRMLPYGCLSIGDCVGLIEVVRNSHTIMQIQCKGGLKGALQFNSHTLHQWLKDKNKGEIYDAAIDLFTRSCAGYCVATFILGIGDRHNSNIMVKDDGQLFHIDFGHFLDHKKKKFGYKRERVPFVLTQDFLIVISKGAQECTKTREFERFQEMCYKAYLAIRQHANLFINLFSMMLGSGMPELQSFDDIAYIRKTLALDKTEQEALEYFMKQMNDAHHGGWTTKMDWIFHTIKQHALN
# [15] = target: Phosphatidylinositol 4,5-bisphosphate 3-kinase catalytic subunit alpha isoform (Homo sapiens) (UniProt P42336); settings: at 1 µM
# [16] = target: T3, Phosphatidylinositol 4,5-bisphosphate 3-kinase catalytic subunit delta isoform (Homo sapiens) (UniProt O00329); settings: at 0.1 µM
# T3 sequence (whole entry): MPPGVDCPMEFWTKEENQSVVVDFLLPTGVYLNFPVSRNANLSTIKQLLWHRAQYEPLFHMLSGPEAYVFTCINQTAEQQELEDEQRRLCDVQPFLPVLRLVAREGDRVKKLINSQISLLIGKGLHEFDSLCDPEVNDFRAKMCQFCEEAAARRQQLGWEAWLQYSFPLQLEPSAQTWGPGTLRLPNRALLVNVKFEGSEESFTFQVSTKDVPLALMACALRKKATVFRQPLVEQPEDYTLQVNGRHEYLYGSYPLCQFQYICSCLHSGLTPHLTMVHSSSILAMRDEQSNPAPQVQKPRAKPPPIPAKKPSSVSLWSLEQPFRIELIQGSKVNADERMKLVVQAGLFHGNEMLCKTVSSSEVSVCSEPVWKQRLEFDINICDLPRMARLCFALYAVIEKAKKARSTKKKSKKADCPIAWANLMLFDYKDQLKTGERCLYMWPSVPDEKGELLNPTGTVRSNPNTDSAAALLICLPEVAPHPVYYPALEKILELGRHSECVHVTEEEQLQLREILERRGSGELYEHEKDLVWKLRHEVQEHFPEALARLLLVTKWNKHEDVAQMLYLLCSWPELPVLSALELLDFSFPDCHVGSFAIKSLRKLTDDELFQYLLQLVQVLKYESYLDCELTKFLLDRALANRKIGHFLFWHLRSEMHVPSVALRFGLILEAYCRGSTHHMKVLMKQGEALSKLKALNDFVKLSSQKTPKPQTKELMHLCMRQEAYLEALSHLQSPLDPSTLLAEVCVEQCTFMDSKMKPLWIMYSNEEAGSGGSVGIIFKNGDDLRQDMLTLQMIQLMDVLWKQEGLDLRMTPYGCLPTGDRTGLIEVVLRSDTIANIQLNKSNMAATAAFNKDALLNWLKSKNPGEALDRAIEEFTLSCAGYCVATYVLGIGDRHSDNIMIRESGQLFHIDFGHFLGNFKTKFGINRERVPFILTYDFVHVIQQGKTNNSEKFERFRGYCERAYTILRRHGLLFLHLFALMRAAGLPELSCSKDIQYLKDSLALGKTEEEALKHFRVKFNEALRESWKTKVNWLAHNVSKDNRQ
# [17] = target: T3, Phosphatidylinositol 4,5-bisphosphate 3-kinase catalytic subunit delta isoform (Homo sapiens); settings: at 1 µM
# [18] = target: Phosphatidylinositol 4-kinase beta (Homo sapiens) (UniProt Q9UBF8); settings: at 0.1 µM
# Chain of Phosphatidylinositol 4-kinase beta (Homo sapiens) (Q9UBF8 2-816 limits assumed): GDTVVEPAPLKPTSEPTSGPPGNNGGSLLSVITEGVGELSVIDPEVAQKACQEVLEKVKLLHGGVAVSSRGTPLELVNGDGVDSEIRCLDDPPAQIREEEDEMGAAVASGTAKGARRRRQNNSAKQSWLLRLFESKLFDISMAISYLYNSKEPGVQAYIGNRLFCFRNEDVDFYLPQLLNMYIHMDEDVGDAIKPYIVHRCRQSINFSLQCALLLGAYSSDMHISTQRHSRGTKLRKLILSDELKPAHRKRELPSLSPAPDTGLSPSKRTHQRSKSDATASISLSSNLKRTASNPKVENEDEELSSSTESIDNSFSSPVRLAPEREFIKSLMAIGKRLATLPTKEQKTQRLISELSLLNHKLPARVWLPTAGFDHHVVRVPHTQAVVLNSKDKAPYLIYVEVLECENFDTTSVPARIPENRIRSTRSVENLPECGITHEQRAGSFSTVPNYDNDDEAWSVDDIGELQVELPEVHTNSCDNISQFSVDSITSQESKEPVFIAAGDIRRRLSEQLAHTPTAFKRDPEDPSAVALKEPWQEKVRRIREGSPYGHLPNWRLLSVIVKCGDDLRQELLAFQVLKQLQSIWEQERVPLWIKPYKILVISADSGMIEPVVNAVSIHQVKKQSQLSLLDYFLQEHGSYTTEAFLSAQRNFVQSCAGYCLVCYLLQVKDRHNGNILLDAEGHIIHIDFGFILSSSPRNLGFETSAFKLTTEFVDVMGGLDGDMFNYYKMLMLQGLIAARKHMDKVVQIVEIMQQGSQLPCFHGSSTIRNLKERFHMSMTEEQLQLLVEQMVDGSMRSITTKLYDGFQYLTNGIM
# [19] = target: Phosphatidylinositol 4-kinase beta (Homo sapiens) (UniProt Q9UBF8); settings: at 1 µM
# [20] = target: Sphingosine kinase 1 (Homo sapiens) (UniProt Q9NYA1); settings: at 0.1 µM;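 also: mean percent inhibition of SPHK1 activity, measured within the GSK PKIS screening panel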
# Chain of Sphingosine kinase 1 (Homo sapiens) (Q9NYA1 whole entry): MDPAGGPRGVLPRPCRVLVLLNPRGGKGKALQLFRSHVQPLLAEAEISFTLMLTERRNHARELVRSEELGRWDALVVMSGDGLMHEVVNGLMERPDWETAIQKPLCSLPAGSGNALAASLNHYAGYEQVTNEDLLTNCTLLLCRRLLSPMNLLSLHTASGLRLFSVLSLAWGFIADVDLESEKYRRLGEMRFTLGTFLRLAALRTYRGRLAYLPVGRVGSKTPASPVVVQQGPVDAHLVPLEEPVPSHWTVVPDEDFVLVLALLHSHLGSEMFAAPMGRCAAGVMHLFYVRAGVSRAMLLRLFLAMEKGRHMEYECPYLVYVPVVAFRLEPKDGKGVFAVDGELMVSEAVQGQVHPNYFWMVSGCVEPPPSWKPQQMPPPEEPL
# Chain of Mitogen-activated protein kinase 3 (Homo sapiens) (P27361 whole entry): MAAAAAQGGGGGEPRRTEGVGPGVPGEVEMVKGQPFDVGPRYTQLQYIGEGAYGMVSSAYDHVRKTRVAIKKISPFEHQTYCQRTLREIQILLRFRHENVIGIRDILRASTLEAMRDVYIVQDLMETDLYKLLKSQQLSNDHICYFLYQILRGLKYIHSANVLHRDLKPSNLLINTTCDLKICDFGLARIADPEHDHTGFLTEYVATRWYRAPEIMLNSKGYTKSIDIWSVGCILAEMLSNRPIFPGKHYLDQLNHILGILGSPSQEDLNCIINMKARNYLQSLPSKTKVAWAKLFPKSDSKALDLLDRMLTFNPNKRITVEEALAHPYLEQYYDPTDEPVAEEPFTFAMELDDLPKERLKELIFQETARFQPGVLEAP
# Chain of SRSF protein kinase 3 (Homo sapiens) (Q9UPE1 whole entry): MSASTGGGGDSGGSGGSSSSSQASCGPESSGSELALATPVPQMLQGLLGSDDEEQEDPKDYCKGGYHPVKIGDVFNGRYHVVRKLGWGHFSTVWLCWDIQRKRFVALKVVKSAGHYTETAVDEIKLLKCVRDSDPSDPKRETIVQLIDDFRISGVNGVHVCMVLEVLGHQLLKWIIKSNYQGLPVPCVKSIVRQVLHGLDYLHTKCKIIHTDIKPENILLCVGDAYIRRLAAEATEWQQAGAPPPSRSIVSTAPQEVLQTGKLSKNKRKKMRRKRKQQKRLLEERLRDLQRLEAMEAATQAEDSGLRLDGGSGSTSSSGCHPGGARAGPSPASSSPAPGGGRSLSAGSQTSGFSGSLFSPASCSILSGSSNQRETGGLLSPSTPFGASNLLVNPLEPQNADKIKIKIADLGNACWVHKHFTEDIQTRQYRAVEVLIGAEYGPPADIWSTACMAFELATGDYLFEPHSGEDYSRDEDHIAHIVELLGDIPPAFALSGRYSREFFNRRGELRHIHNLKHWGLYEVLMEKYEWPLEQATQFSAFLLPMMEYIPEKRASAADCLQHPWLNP
SMILES,inhibition [1] [%],inhibition [2] [%],inhibition [3] [%],inhibition [4] [%],inhibition [5] [%],inhibition [6] [%],inhibition [7] [%],inhibition [8] [%],inhibition [9] [%],inhibition [10] [%],inhibition [11] [%],inhibition [12] [%],inhibition [13] [%],inhibition [14] [%],inhibition [15] [%],inhibition [16] [%],inhibition [17] [%],inhibition [18] [%],inhibition [19] [%],inhibition [20] [%]
CCc1cccc(CC)c1/C=C/c1cncc(C(=O)NC)c1,1.29,1.81,0.49,3.92,8.94,4.41,4.99,-0.46,4.25,-2.91,1.19,-1.77,-2.98,1.54,1.36,4.84,3.62,-2.02,-0.43,0.93
Nc1nccc(-c2c(-c3ccc(F)cc3)ncn2C2CCC(O)CC2)n1 (stereo not given),0,1.14,0.84,70.8,92.5,14.9,62.2,0.18,-2.89,-3.41,-0.94,1.95,4.67,16.6,3.18,3.72,7.23,-6.38,-0.81,0.34
CN(C)CCOc1ccc(-c2cc(-c3ccc4c(c3)CCC4=NO)c(-c3ccncc3)o2)cc1,1.25,-6.42,-1.92,-0.58,0.13,-0.55,1.57,-1.01,-2.49,-0.25,-0.32,-1.96,-0.37,-0.14,1.74,2.02,6.39,3.66,2.02,-0.35
COc1ccc(-c2ccc3c(NC(=O)C4CC4)n[nH]c3n2)cc1,4.66,-1.22,1.44,1.32,5.28,2.79,8.84,-0.41,0.43,1.27,0.89,-0.87,1.03,1.49,0.27,-0.49,-0.82,-2.64,-0.19,0.68
NS(=O)(=O)c1ccc(Nc2cc(-c3ccc(O)c(F)c3)n[nH]2)cc1,-1.26,-1.38,0.03,-1.03,-2.41,-1.5,6.83,-6.82,-4.19,-2.85,-2.2,1.32,1.27,-2.99,2.09,-0.68,2.48,7.96,9.37,3.64
CN(C)CCCNc1nccc(-c2c(-c3ccc(F)cc3)nn3cc(C(F)(F)F)ccc23)n1,2.96,2.1,6.95,17.8,67.8,5.1,17.9,1.74,5.4,0.47,5.27,-0.17,-0.01,0.79,0.02,2.6,2,-3.83,11.1,0
CN1CCN(CCCNc2nc3ccc(Oc4ccc(NC(=O)Nc5cc(C(F)(F)F)ccc5F)cc4)cc3[nH]2)CC1,0.83,2.09,4.1,8.14,51.8,5.1,22.1,0.46,1.31,-0.38,1.58,-1.48,-3.44,2.13,0.9,1.3,7.49,1.45,-2.72,-1.28
C[C@@H](Oc1cc(-n2cnc3ccc(OC4CCN(C)CC4)cc32)sc1C(N)=O)c1ccccc1Cl,4.52,-2.03,-0.98,9.29,10.7,2.89,3.75,4.78,6.01,4.13,5.86,-2.69,-1.4,5.06,19.7,9.45,62.5,-3.18,3.72,-2.98
O=C(Nc1ccc(Oc2ccc3[nH]c(NC(=O)c4ccccc4)nc3c2)cc1)Nc1cc(C(F)(F)F)ccc1F,3.58,4.8,50.7,11.1,40,5.44,32.5,1.65,3.87,-0.11,3.12,-0.76,7.91,0.59,8.12,-0.81,8.31,1.83,-2.27,0.81
COc1ccc(C2=C(N3CCc4ccccc43)C(=O)NC2=O)cc1,5.25,0.52,1.43,3.41,12.2,4.81,8.67,-0.17,3.67,12,3.4,-1.12,0.76,6.53,12.6,5.26,9.11,3.23,-7.57,0.25
NC(=O)c1cc(-c2ccncc2)cc(-c2ccccc2)c1N,5.5,-0.96,-0.93,6.9,14.9,6.98,14.8,2.69,5.81,0.76,3.34,-1.6,-0.84,4.53,6.5,3.68,5.3,0.64,3.86,-0.86
Fc1ccc(-c2c(-c3ccncc3)nc3n2CCS3)cc1,2.25,-1.16,1.49,1.13,10.9,1.9,0.65,3.54,2.65,3.9,2.27,-0.47,-2.14,2.88,4.64,2.37,3.22,-2.06,1.12,3.13
CCN(CC)Cc1ccc(Nc2nccc(-c3cnn4ncccc34)n2)cc1,7.61,-1.94,-0.22,6.95,13.1,3.23,4.99,4.71,9.25,3.65,6.9,-2.98,-1.36,3.82,11.4,6.31,40.2,-2.34,4.5,0.05
